Drawing on PubChem BioAssay AID2761 (The Scripps Research Institute Molecular Screening Center, 2010), this text covers inhibition for 2 molecules.

The target of this assay is Serine protease Rv3671c (Mycobacterium tuberculosis (strain ATCC 25618 / H37Rv)) (UniProt P9WHR9). Briefly: Rv3671c serine protease inhibitors, retest, confirmation, biochemical, fluorescence polarization, M. tuberculosis H37Rv (AID 2761). The note with it: at 5.96 µM; stronger effect = higher value. In general terms: Polarisation of emitted light reports the rotation of a fluorescent probe.

Some of the results follow. A number with no mark means an inactive call. Active and inactive are the calls of the source. No stated cut-off is given here; in the data, active means inhibition above about 38%; inactive means the rest.

Serine protease Rv3671c (Mycobacterium tuberculosis (strain ATCC 25618 / H37Rv)), sequence (P9WHR9 whole entry, looked up): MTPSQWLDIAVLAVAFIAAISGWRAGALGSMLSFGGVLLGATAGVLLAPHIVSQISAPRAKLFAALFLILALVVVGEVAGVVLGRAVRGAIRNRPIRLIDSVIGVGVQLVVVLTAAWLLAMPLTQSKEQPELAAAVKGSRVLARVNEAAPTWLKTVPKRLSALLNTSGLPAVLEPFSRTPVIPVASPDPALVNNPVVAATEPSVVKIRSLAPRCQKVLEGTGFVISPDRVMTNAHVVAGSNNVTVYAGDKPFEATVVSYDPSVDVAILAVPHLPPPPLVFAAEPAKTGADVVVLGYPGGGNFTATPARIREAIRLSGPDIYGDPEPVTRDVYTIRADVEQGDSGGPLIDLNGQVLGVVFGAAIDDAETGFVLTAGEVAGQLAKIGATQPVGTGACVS

With `c1ccc2[nH]c(-c3nc4ccccc4[nH]3)nc2c1`, the inhibition (in general, the relative decrease from the control value, in per cent) is 66.6% (active).
With `COCCOC(=O)c1sc(=S)n(CCOC)c1N` the figure was 28.9%.
